The values below come from PubChem BioAssay (NCATS).

Records with an inconclusive call do not appear. Activity calls are given as the source filed them. Unless noted, calls follow the shape of the dose curve; as a rule, active = well fitted curve in the direction sought with a large enough effect; inconclusive = small, poorly fitted or top-dose-only effect, or another doubt; inactive = no such curve, though single readings can be large; an effect the other way counts as inactive or inconclusive.

Assay [1] can be described thus: Quantitative High-Throughput drug screen in 47 multiple myeloma cell lines against the NCATS MIPE library collection: RPMI8226_ATCC cell viability assay (AID 1919871). Also: nearly all actives have a fitted effect of over 30% in size. Also: potency is read from the fitted curve at half-maximal effect. Summed up:
(§1)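 qHTS format: cells plated (500/well), pin-dosed with MIPE 4.0 compounds, kept 48 h at 37 °C. Readout was CellTiter-Glo luminescence, median RLU.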

Assay [2] can be described thus: Quantitative High-Throughput drug screen in 47 multiple myeloma cell lines against the NCATS MIPE library collection: OPM2_DSMZ cell viability assay (AID 1919872). Also: nearly all actives have a fitted effect of over 30% in size. Also: potency is read from the fitted curve at half-maximal effect. Summed up:
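CellTiter-Glo luminescence (ATP) after 48 h compound exposure, 37C/5% CO2; 500 cells/well; MIPE 4.0 approved/investigational drugs pinned in; DMSO = 100%, media only = 0% viability.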

A short description of assay [3]: Quantitative High-Throughput drug screen in 47 multiple myeloma cell lines against the NCATS MIPE library collection: KMS28BM_JCRB cell viability assay (AID 1919874). Also: nearly all actives have a fitted effect of over 35% in size. Also: potency is read from the fitted curve at half-maximal effect. Summed up: as §1
The nature of assay [4]: qHTS drug screen for cell cycle checkpoint inhibitors in PARPi-resistant BRCA-mutant ovarian cancer cell lines. (AID 1963452; calls by dose curve). To be noted: PEO1/OlaR viability, CellTiter-Glo luminescence, 96 h, stronger effect = lower value. Summed up:
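PEO1, PEO4 and PEO1/OlaR ovarian cancer cells, 600 per well, exposed 96 h at 37C to a dilution series. Viability read by CellTiter-Glo luminescence, normalized to DMSO and empty wells; activity summarized as Z-AUC.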
For orientation: In qHTS, concentration-response curves come from the screen itself.

Assay [5] can be described thus: qHTS for identification of novel therapeutic agents for treatment of microphthalmiaassociated transcription factor (MiT) renal cell carcinoma (RCC) (AID 1963991). To be noted: CellTiter-Glo, 48 h, stronger effect = lower value. Summed up:
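Curves over 11 concentrations were fitted to CellTiter-Glo luminescence, scaled between empty wells (0%) and DMSO (100%) viability. Cells were UOK109, UOK124 and UOK145 TFE3-fusion RCC lines at 500/well, exposed 48 hours at 37 C.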

Assay [6] in a line: qHTS profiling for inhibitors of Plasmodium falciparum proliferation (AID 504749). Also: nearly all actives have a fitted effect of over 60% in size. Also: potency is read from the fitted curve at half-maximal effect.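 As to activity, negative = inhibition: 0% = DMSO vehicle and full inhibition = artemisinin control.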 Conditions: P. falciparum in erythrocytes, SYBR Green DNA, 72 h. Summed up: (§2)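 Quantitative HTS: compounds pinned into medium, infected erythrocytes added (0.3% parasitemia, 2.5% hematocrit), 72 h culture at 37 C under 5% CO2. Saponin/Triton lysis with SYBR Green I, overnight RT, then fluorescence read.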

Assay [7] relates to 3D7. Described as above. To be noted: P. falciparum in erythrocytes, SYBR Green DNA, 72 h; series mostly up to 28.7 µM. Summed up:
as §2

Assay [8] relates to 7G8. The description is as above. Conditions: P. falciparum in erythrocytes, SYBR Green DNA, 72 h; series mostly up to 28.7 µM. Summed up:
as §2

The subject of assay [9] is AA1029. The description is as above. To be noted: P. falciparum in erythrocytes, SYBR Green DNA, 72 h; series mostly up to 28.7 µM. Summed up:
as §2

Assay [10] deals with AS120. The description is as above. To be noted: P. falciparum in erythrocytes, SYBR Green DNA, 72 h; series mostly up to 28.7 µM. Summed up: as §2
For assay [11], the system named is ATS189. The assay is described as above. Conditions: P. falciparum in erythrocytes, SYBR Green DNA, 72 h; series mostly up to 28.7 µM. Summed up: as §2
[12] abbreviates: measured here: PEO1 parental Z-AUC.
[13] abbreviates: TFE3-RCC UOK109 viability, measured here: UOK109 Z-AUC.
[14] abbreviates: TFE3-RCC viability, measured here: UOK124 Z-AUC.
Where [15] appears, read: TFE3-RCC viability, measured here: UOK145 Z-AUC.
Where [16] appears, read: at 28.7 µM (top of the series), parasite line A.
Setting [17] is: at 28.7 µM (top of the series), parasite line B.

For the molecule `COc1ccc(C(=O)c2c(C)n(CCN3CCOCC3)c3ccccc23)cc1`, the Potency entry in [1], in assay [2], in [3], in assay [7], in assay [9] and in assay [10] was “inactive” throughout. The Potency entry in assay [11] was “inactive”. In addition, the Z-AUC in assay [4] is 0.0561 (inactive); in assay [4] (setting [12]) it was -0.45; in assay [4] (measured here: PEO4 Z-AUC), -1.01. Besides, the z-score in [5] (setting [13]) worked out at 0.603; in assay [5] (setting [14]) it was 0.604; in assay [5] (setting [15]) it was 0.655. For the same molecule, the figures for the activity, negative = inhibition in assay [6] (setting [16]) and in [6] (setting [17]) were -0.832% (inactive) and 8.06% (inactive), respectively. Besides, the Potency in [8] is 12.6 µM (active).

Take `CN(C)CCc1ccc(O)cc1`: the Potency entry in assay [1], in assay [2], in assay [7], in assay [8], in assay [9] and in assay [10] was “inactive” throughout. The Potency result in [11] is “inactive”. Moreover, the z-score came to 2.07 in [5] (setting [13]), 0.378 in [5] (setting [14]) and 0.923 in [5] (setting [15]). For the same molecule, the activity, negative = inhibition was -8.4% (inactive) in [6] (setting [16]) and 2.47% (inactive) in [6] (setting [17]).

As for `Fc1ccc(C(OCCN2CCN(CCCc3ccccc3)CC2)c2ccc(F)cc2)cc1`, the Potency was 18.7 µM (active) in assay [1]; 23.5 µM (active) in assay [2]; 13.2 µM (active) in assay [3]; 8.91 µM (active) in [6] (parasite line A); 11.2 µM (active) in assay [6] (parasite line B); 8.91 µM (active) in assay [7]. In addition, the Potency in assay [8] was 3.55 µM (active); in [9] it was 7.08 µM (active); in assay [10], 4.47 µM (active); in [11], 8.91 µM (active). Further, the Z-AUC is 0.198 (inactive) in assay [4], -0.0312 in [4] (setting [12]) and -0.0118 in assay [4] (measured here: PEO4 Z-AUC).

Consider `COc1ccc(C(CN(C)C)C2(O)CCCCC2)cc1` (stereo not given), for which the Potency result in assay [1], in assay [2], in assay [7], in assay [8], in [9] and in assay [10] was “inactive” throughout. Further, the Potency result in assay [11] is “inactive”. For the same molecule, the results for the activity, negative = inhibition in assay [6] (setting [16]) and in assay [6] (setting [17]) were 4.2% (inactive) and -12.5% (inactive), respectively.

In the case of `Cn1cc(C2=C(c3cn(C4CCN(Cc5ccccn5)CC4)c4ccccc34)C(=O)NC2=O)c2ccccc21`, the Potency entry in [1] and in assay [3] was “inactive” throughout. Moreover, the Z-AUC in [4] is -0.351 (inactive); in assay [4] (setting [12]) it was 0.347; in assay [4] (measured here: PEO4 Z-AUC), 0.154.

For the molecule `O=C(O)C(=O)c1cn(Cc2ccccc2)c2ccc(-c3ccc(OC(F)(F)F)cc3)cc12`, the Potency result in assay [1], in assay [2] and in assay [3] was “inactive” each time. In addition, the Z-AUC in assay [4] is -0.0319 (inactive); in assay [4] (setting [12]), 0.702; in assay [4] (measured here: PEO4 Z-AUC), 0.863.

As to `O=C1CC[C@@]2(O)[C@H]3Cc4ccc(O)c5c4[C@@]2(CCN3CC2CC2)[C@H]1O5`, the Potency entry in assay [2] and in [3] was “inactive” throughout. Moreover, the Z-AUC in [4] was -0.771 (inactive); in assay [4] (setting [12]), -0.291; in [4] (measured here: PEO4 Z-AUC), -0.633. For the same molecule, the z-score is 0.814 in [5] (setting [13]), 0.454 in assay [5] (setting [14]) and 1.09 in assay [5] (setting [15]).

In the case of `O=P1(NCCCl)OCCCN1CCCl` (stereo not given), the Potency entry in [2], in assay [7], in assay [8], in [9], in assay [10] and in assay [11] was “inactive” in each case. The results for the Z-AUC in assay [4], in [4] (setting [12]) and in [4] (measured here: PEO4 Z-AUC) were 0.293 (inactive), -0.297 and -0.293, respectively. The activity, negative = inhibition in [6] (at 12.8 µM (top of the series), parasite line A) was -2.67% (inactive); in assay [6] (at 12.8 µM (top of the series), parasite line B) it was 0.405% (inactive).
